Test results reported in ChEMBL document CHEMBL3433997, “St. Jude Leishmania screening dataset” (2016).

What follows are molecules tested against Glucose transporter (Leishmania mexicana) (UniProt O61059) (assay: ST_JUDE_LEISH: Cytotoxicity at 2uM final concentration against transgenic Leishmania Mexicana promastigotes LmGT2 that are glucose transport deficient and complemented with the L. Mexicana glucose transporter 2. Activity is measured by DNA content using SYBR green in vitro).
Type: functional

SMILES	inhibition [%]
O=C(NCc1cccc(F)c1)Nc1ccc(-c2cccc(-c3nc4ccccc4[nH]3)c2)cc1	-0.32
c1cc(CNCCc2ccncc2)cc(-c2ccc(-c3nc4ccccc4[nH]3)cc2)c1	0.79
O=C(NC1CCCCC1)N(Cc1cccc(-c2ccc(CNCCc3ccccc3)cc2)c1)C1CCN(Cc2ccccc2)CC1	4.45
COc1ccc(S(=O)(=O)N(c2cc(Br)cc3c2OCC3)S(=O)(=O)c2ccc(OC)c(N3CCN(C)CC3)c2)cc1N1CCN(C)CC1	0.55
CCc1cc(Br)c(CNCCCNc2cc(=O)c3ccccc3[nH]2)s1	-2.7
O=C(/C=C/c1ccc(CNCCN2CCOCC2)cc1)NCCc1ccccc1	0.2
CCc1cc2c(Sc3nc4ccccc4[nH]3)ncnc2s1	-0.12
Cc1ccc(C2CCN(CCCCNC(=O)c3ccc(NC(=O)c4ccc(Cl)cc4)cc3)CC2)c(OCC(F)(F)F)c1	0.66
COc1ccc2nccc([C@@H](O)CN3CCC(NCc4cnc5c(c4)NC(=O)CS5)C(F)C3)c2c1 (stereo not given in full)	0.86
COc1ccc2nccc([C@@H](O)CN3CCC(NC(=O)/C=C/c4ccc5ccccc5n4)CC3)c2c1	7.42
